Format in all cases: functional
For assay [1], the system named is Plasmodium falciparum. Description: GSK_TCMDC: Inhibition of Plasmodium falciparum 3D7 in whole red blood cells, using parasite LDH activity as an index of growth. Test compounds present at 2uM.
For assay [2], the system named is Plasmodium falciparum. Description: GSK_TCMDC: Inhibition of Plasmodium falciparum Dd2 in whole red blood cells, using parasite LDH activity as an index of growth. Test compounds present at 2uM.
In assay [3] the test system is HepG2. Description: GSK_TCMDC: Percent inhibition of human HepG2 cell line. Test compounds present at 10uM.

With `c1ccc(Oc2ccc(Nc3ccnc4cc(-c5cccc(CN6CCOCC6)c5)ccc34)cc2)cc1`, the figures for the Inhibition in assay [1], in assay [2] and in assay [3] were 100%, 100% and 14%, respectively.

`CN1CCC(N2CCN(Cc3cccc(-c4ccc(-c5nc6ccccc6[nH]5)cc4)c3)CC2)CC1.O=C(O)C(F)(F)F`: the Inhibition is reported as 100% in assay [1], 99% in assay [2] and 56% in assay [3].

For `O=C(Nc1cccc(C(F)(F)F)c1)Nc1ccc2nonc2c1`, the values for the Inhibition in assay [1], in assay [2] and in assay [3] were 98%, 76% and 0%, respectively.

As for `N#Cc1cc(C(=O)Nc2ccccc2)c(N)nc1SCC(=O)Nc1ccc(Br)cc1`, the Inhibition in assay [1] was determined as 100%; in assay [2], 66%; in assay [3], 11%.

With `Cc1ccccc1C1CCN(C2CCC(NC(=O)/C=C/c3cccc(Cl)c3)CC2)CC1` (configuration not stated), the Inhibition in assay [1] was determined as 98%; in assay [2] it was 34%; in assay [3], 70%.

Consider `Cc1cccc(C(=O)NCCCN2CCC(NC(=O)/C=C/c3ccc(Cl)c(Cl)c3)CC2)c1.O=C(O)C(F)(F)F`, for which the figures for the Inhibition in assay [1], in assay [2] and in assay [3] were 98%, 23% and 39%, respectively.

As for `COc1ccc(N2CCN(CCc3ccc(NC(=O)c4ccc([N+](=O)[O-])cc4)cc3)CC2)c(OC)c1`, the values for the Inhibition in assay [1], in assay [2] and in assay [3] were 83%, 0% and 45%, respectively.

For the compound `O=C(NC1CCN(CCN2CCc3ccccc3CC2)CC1)c1ccc(-c2ccc(C(F)(F)F)cc2)cc1`, the Inhibition amounted to 99% in assay [1], 43% in assay [2] and 45% in assay [3].

Regarding `CCCc1cc(N2CCC(N(CC)CC)C2)nc(Nc2ccc(OC)cc2)n1` (configuration not stated), the figures for the Inhibition in assay [1], in assay [2] and in assay [3] were 90%, 4% and 9%, respectively.

As to `COc1ccc(C=C2SC(=O)N=C2Nc2ccccc2)c(OC)c1`, the Inhibition in assay [1] is 91%; in assay [2] it was 89%; in assay [3], 51%.

As to `CNC(=O)c1cnc(Nc2ccc(OCC(O)CN(C)C)cc2)nc1Nc1cccc([N+](=O)[O-])c1.O=C(O)C(F)(F)F` (configuration not stated), the Inhibition was determined as 100% in assay [1], 94% in assay [2] and 52% in assay [3].

Turning to `COc1ccccc1CCNC(=O)c1cnc(N2CCN(c3ccncc3)CC2)c(Cl)c1.O=C(O)C(F)(F)F`, the Inhibition in assay [1] was 98%; in assay [2] it was 54%; in assay [3] it was 30%.

As to `Cn1c(NCc2cc(F)cc3c2OCOC3)nc2cc(Nc3ccnc(Nc4cccc(CS(C)(=O)=O)c4)n3)ccc21`, the Inhibition in assay [1] is 100%; in assay [2], 100%; in assay [3] it was 0%.

Regarding `N#Cc1cncc(-c2nc3c(N4CCCC(N)C4)cccc3n2CCNCc2ccccc2)c1.O=C(O)C(F)(F)F` (configuration not stated), the values for the Inhibition in assay [1], in assay [2] and in assay [3] were 100%, 1% and 8%, respectively.

For `CC(C)CCNC(=O)C1Cc2c([nH]c3cc(Br)ccc23)C2(CCN(CCc3ccccc3)CC2)N1` (configuration not stated), the Inhibition in assay [1] turned out to be 97%; in assay [2], 48%; in assay [3], 14%.

Regarding `CC(Cc1ccc(OCCN2CCN(c3ccc(Cl)cc3)CC2)cc1)NCC(O)c1cccc(C(F)(F)F)c1.Cl` (configuration not stated), the results for the Inhibition in assay [1], in assay [2] and in assay [3] were 99%, 96% and 97%, respectively.

As for `CN1CCN(CCNc2c3ccccc3nc3ccc4ccccc4c23)CC1.Cl`, the results for the Inhibition in assay [1], in assay [2] and in assay [3] were 99%, 99% and 22%, respectively.

Take `COc1cc(CNC[C@@H](O)[C@H](Cc2ccccc2)NC(=O)c2cc(C3CCCC3)cc(N3CCCC3=O)c2)cc(OC)c1.Cl`: the Inhibition in assay [1] is listed as 97%; in assay [2], 76%; in assay [3], 16%.

As to `Cc1noc(C)c1-c1ccc2c(Nc3ccccc3C(C)(C)C)c(C(=O)NCc3cccc4ccccc34)cnc2c1.Cl`, the figures for the Inhibition in assay [1], in assay [2] and in assay [3] were 96%, 64% and 4%, respectively.

Consider `CCN(CC)/C(=N/C(=N)Nc1ccc(Br)cc1)NCCCCCCN/C(=N\C(=N)Nc1ccc(Br)cc1)N(CC)CC`, for which the Inhibition in assay [1] was 96%; in assay [2] it was 95%; in assay [3], 0%.

In the case of `Cl.c1ccc(Oc2ccc(Nc3ccnc(Nc4ccc(OCCN5CCCCC5)cc4)n3)cc2)cc1`, the Inhibition in assay [1] is 97%; in assay [2], 66%; in assay [3] it was 23%.

On to `CNC(=O)COC(=O)c1c2c(nc3ccccc13)C(=Cc1ccc3c(c1)OCO3)CCC2`, for which the Inhibition in assay [1] came out at 83%; in assay [2] it was 36%; in assay [3], 7%.

For the compound `Br.Oc1ccc2nc(N3CCNCC3)nc(NCCCc3ccccc3)c2c1`, the Inhibition in assay [1] turned out to be 100%; in assay [2], 0%; in assay [3], 14%.

As to `Cc1c[nH]c(-c2cccc(C(=O)NC3CCC(CCN4CCc5ccc(C#N)cc5CC4)CC3)c2)n1.Cl` (configuration not stated), the figures for the Inhibition in assay [1], in assay [2] and in assay [3] were 100%, 69% and 23%, respectively.

In the case of `Cc1cc(NC(=O)NCCN2CCC(NS(=O)(=O)c3ccccc3F)CC2)c2ccccc2n1`, the Inhibition in assay [1] is 81%; in assay [2], 44%; in assay [3], 0%.

As to `O=C(N[C@@H](Cc1ccccc1)C(=O)NC1CCCc2ccccc21)c1ccc(O)c(-c2ccc(Cl)c(Cl)c2)c1` (some centres not stated), the Inhibition in assay [1] came out at 97%; in assay [2], 99%; in assay [3], 0%.

In the case of `CNCc1ccc2nc(-c3coc(Cc4cc(Cl)ccc4OCC(C)C)n3)[nH]c2c1.Cl`, the Inhibition in assay [1] is 100%; in assay [2] it was 95%; in assay [3] it was 34%.

Turning to `N=C(NCCCCCCCCNC(=N)Nc1ccc(Cl)cc1)Nc1ccc(Cl)cc1`, the Inhibition in assay [1] is 93%; in assay [2] it was 89%; in assay [3] it was 10%.

`CCCCCCN(CCCCCC)CC(O)c1cc(-c2ccc(Cl)cc2)nc2c(C)cc(C)cc12` (configuration not stated): the results for the Inhibition in assay [1], in assay [2] and in assay [3] were 98%, 98% and 27%, respectively.

For `FC(F)(F)c1ccc2[nH]c(-c3cccc(-c4cccc(CNCCN5CCNCC5)c4)c3)nc2c1.O=C(O)C(F)(F)F`, the Inhibition in assay [1] worked out at 92%; in assay [2] it was 18%; in assay [3], 29%.

`Br.CCc1c(CCNCCCCCCNCCc2ccc([N+](=O)[O-])cc2)ccc(O)c1O`: the Inhibition in assay [1] came to 94%; in assay [2], 23%; in assay [3], 5%.

As to `C[C@H](Cc1ccc(OCCCCCCOc2ccc(C[C@@H](C)NC(=O)[C@H](O)c3cccc(Cl)c3)cc2)cc1)NC[C@H](O)c1cccc(Cl)c1`, the Inhibition in assay [1] is on record as 99%; in assay [2], 99%; in assay [3], 39%.

As to `Cc1cc(N2CCOCC2)nc2ccc(NC(=O)c3ccc(Cl)c([N+](=O)[O-])c3)cc12`, the Inhibition in assay [1] worked out at 98%; in assay [2] it was 15%; in assay [3], 12%.

For the compound `CCc1cc2c(=O)c(-c3nc(C)cs3)c([C@H](N)Cc3ccc(O)cc3)oc2cc1O.O=C(O)C(F)(F)F`, the Inhibition in assay [1] turned out to be 100%; in assay [2] it was 19%; in assay [3] it was 11%.

As usually defined, the Inhibition is how much of the control response was suppressed.

The values above are taken from ChEMBL document CHEMBL1157539, “Thousands of chemical starting points for antimalarial lead identification” (Nature, 2010).
